Screening data: PubChem, several laboratories
An excerpt weighted towards active compounds, which were near 1.2% of everything screened.
COUP-TFII inh = inhibitors of human COUP-TFII (NR2F2); P24468; HEK293T NGFI-A luciferase reporter, luminescence; inhibition, % at 8.6 µM; 370,000 tested, 0.7% active;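 active = inhibition above a per-plate cutoff, mean inhibition of test wells between control levels plus 3 SD, cut at about 38% in these data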;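 note: cells cotransfected with COUP-TFII expression vector driving the NGFI-A reporter; 0% = median of COUP-TF2 test wells and 100% = reporter-only cells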
SRC2 inh = inhibits human steroid receptor coactivator 2; Q15596; HEK293 GAL4-SRC2 luciferase reporter, luminescence; inhibition, % at 9 µM; 370,000 tested, 0.17% active; AID 651957;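 active = inhibition above the mean inhibition of all tested compounds plus 3 SD, set per campaign, cut at about 52% in these data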;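 note: 0% = DMSO treated cells and 100% = cells given Gossypol at 36 µM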
SRC1 inh = inhibits human SRC1 coactivator. Q15788. HEK293 GAL4-SRC1 luciferase reporter, luminescence. inhibition, % at 3.6 µM. 360,000 tested, 0.12% active. AID 588354;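 active = inhibition above the campaign mean plus 3 SD, with each screening campaign given its own cutoff, cut at about 60% in these data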;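 note: 0% = DMSO treated cells and 100% = gossypol at 36 µM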
Gli-Sufu block = antagonists of Gli-Sufu signaling; Sufu-KO-LIGHT fibroblasts, Gli luciferase reporter luminescence; inhibition, % at 5 µM; 340,000 tested, 0.74% active;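 active = inhibition above about 55%, limit read from the data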;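 note: 0% = DMSO-treated cells and 100% = wells with medium but no cells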
NCOA3 inh = human NCOA3 inhibition; inhibition, % at 3.6 µM; Q9Y6Q9; 360,000 tested, 0.17% active; HEK293 GAL4-SRC3 luciferase reporter, luminescence;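 active = inhibition above a per-campaign cutoff, the mean of all compounds plus 3 SD, cut at about 60% in these data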;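 note: 0% = DMSO-treated cells and 100% = gossypol-treated cells at 36 µM; higher means less SRC3-driven luciferase light from the GAL4 reporter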
LRH-1 inv ag = NR5A2 inverse agonism in reporter assay; O00482; HEK293T StAR-luciferase reporter, LRH-1 transfected, 24 h; inhibition, % at 3.6 µM; 360,000 tested, 0.13% active; AID 602396;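 active = inhibition above the mean inhibition of all tested compounds plus 3 SD, cut at about 73% in these data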;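 note: 0% = DMSO wells and 100% = reporter-only cells lacking LRH-1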
Gli-Sufu confirm = Gli-SUFU antagonism confirmation, single concentration | Sufu-KO-LIGHT cells, Gli luciferase reporter, luminescence | AID 602428 | 2,500 tested, 40% active | inhibition, % at 5 µM | shares compounds with Gli-Sufu block;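 active = mean inhibition at 5 µM reaching about 45%, limit read from the data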;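 note: plate controls were DMSO-treated cells for no effect and wells lacking cells for full effect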
Gli cytotox = cytotoxicity counter-screen for Gli-SUFU antagonists; shares compounds with Gli-Sufu block; Sufu-KO-LIGHT cells cytotoxicity, ATP luminescence; cytotoxicity, % at 5 µM; 2,500 tested, 32% active; AID 651994;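 active = mean cytotoxicity at 5 µM above about 25%, limit read from the data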;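 note: cells exposed to compound overnight for roughly 16 to 18 hours; plate controls were DMSO wells with cells for no effect and medium without cells for full effect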
Wnt3a counter = inhibits Wnt3a reporter, counter-screen for Gli-SUFU antagonists; Wnt-LIGHT cells, Wnt3a-driven luciferase reporter, luminescence; inhibition, % at 6.25 µM; 2,500 tested, 20% active; AID 651995; shares compounds with Gli-Sufu block;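 active = mean inhibition above about 25%, limit read from the data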
Starred values were filed as active, the others as inactive.

For COc1cccc(/C=C2\CC3(OC(=O)c4ccccc4)CCCN2C3)c1 (stereo not drawn) the results were COUP-TFII inh 8 and SRC2 inh 1.
For COc1ccc(CNc2ncnc3c2[nH]c2cc(OC)c(OC)cc23)cc1 the results were COUP-TFII inh -25, SRC2 inh -12, SRC1 inh -21, Gli-Sufu block 4, NCOA3 inh 14 and LRH-1 inv ag -15.
`COc1ccc(NC(=O)CN(C)C(=O)c2cccc(S(=O)(=O)N3CCN(Cc4ccccc4)CC3)c2)cc1` gave SRC1 inh -2, Gli-Sufu block 39, NCOA3 inh 15 and LRH-1 inv ag 20.
c1cnc2ccc(C(c3nnnn3C3CCCCC3)N3CCCCC3)cc2c1 (stereo not drawn) was read as COUP-TFII inh 6, SRC2 inh 10, SRC1 inh -10, Gli-Sufu block 5, NCOA3 inh 7 and LRH-1 inv ag -9.
Screening Cc1cccc(N2CCN(C(=O)c3cc(S(=O)(=O)N4CCOCC4)cn3C)CC2C)c1 (stereo not drawn) returned COUP-TFII inh -1, SRC2 inh -11, SRC1 inh 15, Gli-Sufu block 58*, NCOA3 inh 16, LRH-1 inv ag -2, Gli-Sufu confirm 14, Gli cytotox 1 and Wnt3a counter 10.
`CCCCOCC1CN(CCCC)S(=O)(=O)c2c(NCc3cc(OC)c(OC)c(OC)c3)cccc2O1` (stereo not drawn) gave COUP-TFII inh 13 and SRC2 inh 32.
O=C1N(c2cccc3ccccc23)C(c2ccccc2)N2CCCN12 (stereo not drawn) was read as COUP-TFII inh -10, SRC2 inh 19, SRC1 inh 6, Gli-Sufu block 81*, NCOA3 inh 1, LRH-1 inv ag 0, Gli-Sufu confirm 14, Gli cytotox 5 and Wnt3a counter -10.
`O=C(c1ccc(-c2ccccc2)cc1)C1CCCN(Cc2ccncc2)C1` (stereo not drawn) gave COUP-TFII inh 25, SRC2 inh -18, SRC1 inh 8, Gli-Sufu block 52, NCOA3 inh 3, LRH-1 inv ag 8, Gli-Sufu confirm 28, Gli cytotox 12 and Wnt3a counter -39.
For Cc1ccc(N=c2c([N+](=O)[O-])nn(-c3ccc4c(c3)OCCO4)n2O)cc1F the results were COUP-TFII inh 17, SRC2 inh 22, SRC1 inh 48, Gli-Sufu block 61*, NCOA3 inh 45, LRH-1 inv ag -23, Gli-Sufu confirm 65*, Gli cytotox -2 and Wnt3a counter 70*.
`Cc1cc(S(=O)(=O)N2CCCC(C(=O)Nc3ccc(C(=O)O)cc3)C2)ccc1Cl` (stereo not drawn) gave COUP-TFII inh -9, SRC2 inh 0, SRC1 inh 0, Gli-Sufu block 55*, NCOA3 inh 10, LRH-1 inv ag -2, Gli-Sufu confirm 16, Gli cytotox -7 and Wnt3a counter 14.
`COC(=O)[C@]12C[C@H](CC(=O)N3CCN(C(=O)C4CC4)CC3)C(=O)N(Cc3cccc4ccccc34)C1=C[C@H](COCc1ccccc1)O[C@@H]2C` gave COUP-TFII inh 9 and SRC2 inh 2.
O=C(NCC1CCN(C(=O)C(=O)c2cc3ccccc3o2)CC1)c1cc(C(F)(F)F)cc(C(F)(F)F)c1 was read as COUP-TFII inh 3 and SRC2 inh 28.
For CN1/C(=C\C(=O)c2ccco2)C(C)(C)c2ccccc21 the results were COUP-TFII inh 30, SRC2 inh 17, SRC1 inh -21, Gli-Sufu block 84*, NCOA3 inh 27, LRH-1 inv ag 15, Gli-Sufu confirm 81*, Gli cytotox 35* and Wnt3a counter 24.
